Reference: ChEMBL document CHEMBL3988442, “University of Dundee, Small-Polar-MMV Screening Library” (2021)
For some of these results: Entries with a potency or affinity are not part of this list.

Columns and labels:
Design in all cases: scale not given: direction of the effect not stated beside the values
[1] = molecular target: Protein translocase subunit SecA (Escherichia coli (strain K12)) (UniProt P10408); experiment: Assay to Identify E. coli SecA ATPase Inhibitors; assay type: functional; details: 30 µM
[2] = molecular target: T1, Ubiquitin-activating enzyme e1, putative (Leishmania donovani (strain BPK282A1)) (UniProt E9BSI1); experiment: Leishmania donovani Ubiquitin Activating Enzyme (LdE1); assay type: functional; details: 30 µM
T1 sequence (whole entry): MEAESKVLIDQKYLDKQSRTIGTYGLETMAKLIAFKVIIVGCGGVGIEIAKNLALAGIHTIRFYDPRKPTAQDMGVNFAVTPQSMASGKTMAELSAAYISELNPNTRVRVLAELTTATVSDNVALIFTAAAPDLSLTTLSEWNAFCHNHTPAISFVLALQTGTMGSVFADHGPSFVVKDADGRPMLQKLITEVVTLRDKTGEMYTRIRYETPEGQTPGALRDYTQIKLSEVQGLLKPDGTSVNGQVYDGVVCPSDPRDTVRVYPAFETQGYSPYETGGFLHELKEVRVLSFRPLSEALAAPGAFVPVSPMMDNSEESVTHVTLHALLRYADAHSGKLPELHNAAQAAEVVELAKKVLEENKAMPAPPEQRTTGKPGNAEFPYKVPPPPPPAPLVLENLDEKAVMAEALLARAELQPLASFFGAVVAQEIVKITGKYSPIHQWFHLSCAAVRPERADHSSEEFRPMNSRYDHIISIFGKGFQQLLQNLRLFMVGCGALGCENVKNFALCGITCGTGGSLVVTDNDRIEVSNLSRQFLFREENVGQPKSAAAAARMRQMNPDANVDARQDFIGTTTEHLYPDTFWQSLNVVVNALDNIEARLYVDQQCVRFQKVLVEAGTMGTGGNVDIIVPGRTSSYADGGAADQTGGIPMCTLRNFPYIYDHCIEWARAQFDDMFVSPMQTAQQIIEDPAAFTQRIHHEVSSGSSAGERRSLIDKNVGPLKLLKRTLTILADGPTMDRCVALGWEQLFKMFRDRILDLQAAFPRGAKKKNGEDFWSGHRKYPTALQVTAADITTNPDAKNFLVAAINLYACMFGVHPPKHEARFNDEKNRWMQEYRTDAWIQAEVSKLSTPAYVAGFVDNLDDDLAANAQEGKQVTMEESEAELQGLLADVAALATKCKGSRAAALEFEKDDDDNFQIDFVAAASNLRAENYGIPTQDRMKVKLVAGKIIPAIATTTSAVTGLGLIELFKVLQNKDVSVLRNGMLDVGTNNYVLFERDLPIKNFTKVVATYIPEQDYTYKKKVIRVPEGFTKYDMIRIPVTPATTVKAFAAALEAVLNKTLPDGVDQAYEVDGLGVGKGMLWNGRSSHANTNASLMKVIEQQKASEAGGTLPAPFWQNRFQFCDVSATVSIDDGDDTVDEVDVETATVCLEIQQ

[3] = molecular target: AMP-activated protein kinase, AMPK (Homo sapiens) (UniProt P54646+O43741+P54619+Q9UGJ0+Q9Y478+Q13131+Q9UGI9); experiment: AMP-dependent Kinase enzyme assay. An in vitro enzyme assay that detects ADP turnover that is directly proportional to AMPK activity. This uses naive AMPK that is activated during the assay with MK-8722; assay type: functional; details: 30 µM
[4] = molecular target: Sialic acid-binding Ig-like lectin 9 (Homo sapiens) (UniProt Q9Y336); experiment: Hs-Siglec9 ALPHAscreen SOP 20170721; details: 10 µM
Trypanosoma cruzi = experiment: Trypanosoma cruzi phosphomannomutase and mannose-1-phosphate guanylyltransferase assay; assay type: functional; details: 10 µM
[5] = molecular target: T2, Arginase-2, mitochondrial (Homo sapiens) (UniProt P78540); experiment: in vitro enzyme assay to detect the production of urea directly proportional to the activity of Arginase II; assay type: functional; details: 33.3 µM; also: in the data most compounds retested in dose-response had high values
T2 sequence (whole entry): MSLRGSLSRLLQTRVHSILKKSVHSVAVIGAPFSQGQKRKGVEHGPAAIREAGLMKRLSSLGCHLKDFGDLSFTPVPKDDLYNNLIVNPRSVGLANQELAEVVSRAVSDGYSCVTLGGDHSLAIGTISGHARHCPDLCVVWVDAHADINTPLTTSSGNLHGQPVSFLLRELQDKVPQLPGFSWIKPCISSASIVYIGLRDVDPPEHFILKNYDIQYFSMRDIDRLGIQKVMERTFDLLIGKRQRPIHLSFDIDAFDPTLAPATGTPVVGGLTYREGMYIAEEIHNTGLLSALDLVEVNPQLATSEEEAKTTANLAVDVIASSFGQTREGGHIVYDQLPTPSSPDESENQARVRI

[6] = molecular target: T3, Proteasome subunit beta (Trypanosoma cruzi) (UniProt O96673); experiment: Trypanosoma cruzi proteasome chymotrypsin-like activity (TcProtChymo) assay.; also: in the data most compounds retested in dose-response had high values; assay type: functional; details: 9.37 µM
T3 sequence (whole entry): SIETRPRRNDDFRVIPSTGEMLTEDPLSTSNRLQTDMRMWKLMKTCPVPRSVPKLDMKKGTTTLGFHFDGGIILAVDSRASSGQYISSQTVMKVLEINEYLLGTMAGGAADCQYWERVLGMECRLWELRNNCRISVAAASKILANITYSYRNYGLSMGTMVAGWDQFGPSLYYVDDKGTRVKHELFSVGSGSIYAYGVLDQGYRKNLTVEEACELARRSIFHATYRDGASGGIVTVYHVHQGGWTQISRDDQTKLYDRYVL

Homo sapiens = species: Homo sapiens; experiment: To identify inhibition of the IFN signalling (Jak-Stat) pathway via expression of an eGFP reporter gene under the control of an IFN-stimulated response element (ISRE) containing MxA promoter.; assay type: functional; details: 30 µM
[7] = molecular target: T4, Tyrosyl-tRNA synthetase, putative (Trypanosoma cruzi (strain CL Brener)) (UniProt Q4DSP6); experiment: Trypanosoma cruzi tyrosyl tRNA synthetase (TcYRS) _High Tyrosine SOP; assay type: functional; details: 30 µM; also: in the data most compounds retested in dose-response had high values
T4 sequence (whole entry): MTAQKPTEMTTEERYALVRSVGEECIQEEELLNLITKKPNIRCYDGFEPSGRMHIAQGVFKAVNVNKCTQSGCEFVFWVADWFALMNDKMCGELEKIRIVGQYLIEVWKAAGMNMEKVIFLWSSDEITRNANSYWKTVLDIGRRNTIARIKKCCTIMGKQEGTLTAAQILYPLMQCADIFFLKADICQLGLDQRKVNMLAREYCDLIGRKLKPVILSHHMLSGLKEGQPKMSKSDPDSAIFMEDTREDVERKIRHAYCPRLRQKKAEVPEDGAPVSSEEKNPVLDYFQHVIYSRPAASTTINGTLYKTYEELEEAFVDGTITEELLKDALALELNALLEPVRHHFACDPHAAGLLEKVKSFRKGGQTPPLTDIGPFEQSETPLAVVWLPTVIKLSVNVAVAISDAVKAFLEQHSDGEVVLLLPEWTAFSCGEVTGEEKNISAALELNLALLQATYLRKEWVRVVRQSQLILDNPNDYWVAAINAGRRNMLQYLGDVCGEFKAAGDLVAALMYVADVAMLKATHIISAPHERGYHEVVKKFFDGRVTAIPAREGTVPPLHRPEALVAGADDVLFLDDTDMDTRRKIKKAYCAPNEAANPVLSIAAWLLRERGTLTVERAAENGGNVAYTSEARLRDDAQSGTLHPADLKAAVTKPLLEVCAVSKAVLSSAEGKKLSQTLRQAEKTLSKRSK

[8] = molecular target: T4, Tyrosyl-tRNA synthetase, putative (Trypanosoma cruzi (strain CL Brener)); experiment: Trypanosoma cruzi tyrosyl tRNA synthetase (TcYRS) SOP; assay type: functional; details: 30 µM
[9] = molecular target: Chromo domain-containing protein 1 (Saccharomyces cerevisiae (strain ATCC 204508 / S288c) (Baker's yeast)) (UniProt P32657); experiment: ScCHD-1 Enzyme Inhibition Assay; assay type: functional; details: 30 µM; also: in the data most compounds retested in dose-response had high values
Sequence of Chromo domain-containing protein 1 (Saccharomyces cerevisiae (strain ATCC 204508 / S288c) (Baker's yeast)) (P32657 whole entry, the tested form may be a part): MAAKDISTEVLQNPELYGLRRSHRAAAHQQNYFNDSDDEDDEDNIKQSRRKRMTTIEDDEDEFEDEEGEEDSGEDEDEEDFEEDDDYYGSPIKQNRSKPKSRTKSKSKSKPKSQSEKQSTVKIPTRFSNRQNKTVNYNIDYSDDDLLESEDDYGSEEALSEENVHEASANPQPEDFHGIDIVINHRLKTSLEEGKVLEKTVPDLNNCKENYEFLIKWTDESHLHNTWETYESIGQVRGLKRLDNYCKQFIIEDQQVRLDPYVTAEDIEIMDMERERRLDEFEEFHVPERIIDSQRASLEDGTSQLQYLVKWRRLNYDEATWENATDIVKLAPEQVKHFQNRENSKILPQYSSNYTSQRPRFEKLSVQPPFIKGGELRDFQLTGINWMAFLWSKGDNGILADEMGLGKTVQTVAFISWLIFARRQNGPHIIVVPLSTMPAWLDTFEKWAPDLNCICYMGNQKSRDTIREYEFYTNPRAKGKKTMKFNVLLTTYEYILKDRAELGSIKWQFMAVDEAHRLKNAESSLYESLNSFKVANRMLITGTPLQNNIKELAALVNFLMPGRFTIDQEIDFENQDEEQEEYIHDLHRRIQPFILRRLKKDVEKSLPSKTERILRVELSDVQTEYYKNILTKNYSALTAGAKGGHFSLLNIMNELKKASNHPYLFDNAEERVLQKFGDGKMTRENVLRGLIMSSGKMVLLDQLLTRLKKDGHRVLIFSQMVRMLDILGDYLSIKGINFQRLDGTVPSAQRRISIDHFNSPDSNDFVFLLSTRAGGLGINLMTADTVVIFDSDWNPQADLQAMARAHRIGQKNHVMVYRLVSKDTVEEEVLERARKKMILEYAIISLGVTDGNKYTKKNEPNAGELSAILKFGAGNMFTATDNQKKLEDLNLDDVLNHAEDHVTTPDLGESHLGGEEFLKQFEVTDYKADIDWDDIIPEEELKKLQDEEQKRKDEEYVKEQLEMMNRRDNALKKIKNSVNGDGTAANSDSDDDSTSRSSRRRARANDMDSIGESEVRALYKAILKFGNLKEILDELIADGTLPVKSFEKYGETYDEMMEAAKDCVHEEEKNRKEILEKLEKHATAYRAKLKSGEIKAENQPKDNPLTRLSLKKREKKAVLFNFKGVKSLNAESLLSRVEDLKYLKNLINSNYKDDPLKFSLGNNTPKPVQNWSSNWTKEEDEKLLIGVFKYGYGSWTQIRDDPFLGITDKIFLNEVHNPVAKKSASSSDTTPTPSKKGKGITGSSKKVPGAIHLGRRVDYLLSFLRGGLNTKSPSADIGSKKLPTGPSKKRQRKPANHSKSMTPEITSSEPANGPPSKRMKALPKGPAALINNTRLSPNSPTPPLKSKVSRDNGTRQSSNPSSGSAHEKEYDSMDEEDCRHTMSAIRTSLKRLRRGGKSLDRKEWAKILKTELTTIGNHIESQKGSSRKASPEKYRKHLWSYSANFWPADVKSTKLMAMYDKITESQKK

Sequence of Protein translocase subunit SecA (Escherichia coli (strain K12)) (P10408 whole entry): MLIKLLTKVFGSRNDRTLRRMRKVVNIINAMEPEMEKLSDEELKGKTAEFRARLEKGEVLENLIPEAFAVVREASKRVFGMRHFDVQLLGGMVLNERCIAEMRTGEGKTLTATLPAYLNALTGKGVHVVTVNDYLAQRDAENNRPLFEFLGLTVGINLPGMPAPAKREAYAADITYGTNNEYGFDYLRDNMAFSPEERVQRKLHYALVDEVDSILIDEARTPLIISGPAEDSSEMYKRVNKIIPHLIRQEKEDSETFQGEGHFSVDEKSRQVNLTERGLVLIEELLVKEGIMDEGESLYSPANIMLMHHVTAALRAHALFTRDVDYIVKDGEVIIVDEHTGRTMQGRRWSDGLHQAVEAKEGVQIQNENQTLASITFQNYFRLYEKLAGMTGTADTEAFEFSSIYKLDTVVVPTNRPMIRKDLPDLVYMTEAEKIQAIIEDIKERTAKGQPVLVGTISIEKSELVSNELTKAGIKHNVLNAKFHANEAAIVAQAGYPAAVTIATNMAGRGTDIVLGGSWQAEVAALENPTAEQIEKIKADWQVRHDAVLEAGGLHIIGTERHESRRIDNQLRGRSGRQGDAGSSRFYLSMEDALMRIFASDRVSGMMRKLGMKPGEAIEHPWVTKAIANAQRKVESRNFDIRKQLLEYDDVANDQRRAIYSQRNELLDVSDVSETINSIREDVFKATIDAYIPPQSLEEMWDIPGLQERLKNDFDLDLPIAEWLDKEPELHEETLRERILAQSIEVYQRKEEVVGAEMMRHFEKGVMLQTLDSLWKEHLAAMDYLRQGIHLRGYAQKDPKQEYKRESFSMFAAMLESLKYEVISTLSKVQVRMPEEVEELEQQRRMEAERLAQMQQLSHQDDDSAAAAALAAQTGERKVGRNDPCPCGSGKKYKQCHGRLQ
Sequence of Sialic acid-binding Ig-like lectin 9 (Homo sapiens) (Q9Y336 whole entry): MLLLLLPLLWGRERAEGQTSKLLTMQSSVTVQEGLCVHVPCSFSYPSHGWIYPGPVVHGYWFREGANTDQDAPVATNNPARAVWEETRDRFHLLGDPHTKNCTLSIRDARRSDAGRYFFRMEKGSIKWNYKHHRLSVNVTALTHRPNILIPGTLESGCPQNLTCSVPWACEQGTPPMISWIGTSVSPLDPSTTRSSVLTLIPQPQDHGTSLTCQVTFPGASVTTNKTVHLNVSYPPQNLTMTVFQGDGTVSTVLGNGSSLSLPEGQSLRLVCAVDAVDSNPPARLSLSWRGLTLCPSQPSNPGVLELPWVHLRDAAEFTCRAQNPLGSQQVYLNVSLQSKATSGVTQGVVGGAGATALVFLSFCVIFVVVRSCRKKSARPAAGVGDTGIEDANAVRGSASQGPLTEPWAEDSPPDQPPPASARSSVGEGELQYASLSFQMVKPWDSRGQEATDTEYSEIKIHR

| SMILES | Percent Effect [1] | Percent Effect [2] | Percent Effect [3] | Percent Effect [4] | Percent Effect (Trypanosoma cruzi) | Percent Effect [5] | Percent Effect [6] | Percent Effect (Homo sapiens) | Percent Effect [7] | Percent Effect [8] | Percent Effect [9] |
| --- | --- | --- | --- | --- | --- | --- | --- | --- | --- | --- | --- |
| CC(C)N1Cc2c(C(=O)N3CCOCC3)nn(C)c2C1 | -3.37% | -2.7% | 4.04% | 1.67% | -1.66% | 0.955% | 17.3% | -39.2% | -1.08% | 5.13% | 4.29% |
| Cc1ccc(C(=O)NCCCN2CCOCC2)c(Cl)c1 | -2.82% | 2.6% | 2.57% | 5.34% | 6.79% | -2.76% | 4.33% | 18.2% | 3.23% | 11.1% | 108% |
| O=C(N[C@@H]1CN(Cc2ccccc2)C[C@@H]2CCCO[C@@H]21)C1CC1 | 3.31% | 10.7% | 0.707% | 7.92% | -2.32% | -49.3% | 4.96% | -2.02% | 7.29% | 22.5% | -7.85% |
| COc1ccc([C@@H]2CN(C(=O)CCC(F)(F)F)C[C@H]2NC(C)=O)cc1 | -3.18% | 2.67% | 0.154% | -0.127% | -2.63% | 2.6% | 16.7% | 1.55% | 6.01% | 8.64% | -6.25% |
| O=C(CN1CC(n2cccn2)C1)NCCc1c[nH]c2ccccc12 | -3.91% | -2.7% | 143% | 3.66% | 2.69% | -0.924% | -4.13% | 10.4% | 0.99% | 11% | 7.61% |
| COc1ccc(CNC(=O)N(Cc2ccc(F)cc2F)C2CC2)cn1 | -6.72% | 15.2% | -2.76% | 9.29% | 5.95% | -0.76% | 0.737% | 8.63% | 3.45% | 21.5% | -7.42% |
| CCC(CC)c1cc(CNC(=O)N2CCOC(C)C2)on1 (stereo unspecified) | -3.56% | -2.7% | -0.766% | -6.02% | -1.86% | 2.23% | -2.66% | 3.72% | 3.23% | 1.24% | 0.0369% |
| CNC(=O)CCCNCc1c(C(C)C)nn(C)c1N(C)C | -1.38% | 0% | -11.4% | -8.3% | -2.15% | 2.52% | 0.761% | -13.6% | -2.46% | -1.24% | 5.41% |
| Cc1ccc(C(=O)N2CCN(Cc3nc(C(C)C)no3)CC2)c(=O)[nH]1 | -7.78% | 2.7% | -5.78% | 5.72% | -4.36% | -2.77% | -4.49% | 13.8% | 1.98% | 1.22% | 7.95% |
| Cc1noc(NC(=O)c2ccc(C)c(F)c2)n1 | -3.93% | 20.2% | 3.63% | -2.91% | 4.63% | 0% | 11.7% | 64% | 9.36% | 26.6% | -5.98% |
| CCO[C@H]1CO[C@@]2(CCCN(Cc3nc(C)cs3)C2)C1 | -0.479% | 16.4% | -4.62% | 9.84% | 3.17% | -2.4% | 7.79% | -0.894% | 8.33% | 18.5% | -4.88% |
